Assay outcomes as filed in PubChem.
Only some compounds are listed: those with a hit (about 9.3% of all), similar ones and a draw of the others.
ELG1 genotox = inducers of genotoxicity in HEK293T ELG1-luciferase cells | actives 1.3% (n = 330,000) | HEK293T ELG1-luciferase reporter, luminescence, 16 h | Potency, µM (titrated, usually from 46 µM), most hits filed as activators | AID 504466; also: nearly all actives have a fitted effect of over 60% in size
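DMSO vehicle served as control against compound-treated ELG1-luciferase HEK293T cells; exposure lasted 16 hr at 37 °C and 5% CO2, followed by ONE-Glo luminescence detection after 30 min.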
Rab9 prom act = Rab9 promoter activation. Huh7 Rab9 promoter-luciferase reporter, luminescence, 24 h. Potency, µM (doses to about 9.22 µM), actives largely listed as activators. actives 2.8% (n = 320,000). AID 485297; also: nearly all actives have a fitted effect of over 60% in size
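Stable Rab9-luc Huh7, 1500 cells/well, 2 h settle; cmpd in DMSO, 24 h, 37 °C/5% CO2; luciferase reagent 10 min RT; luminescence.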
ELG1 repair inh = inhibitors of ELG1-dependent DNA repair in HEK293T cells | Potency, µM (titrated, usually from 46.1 µM), actives largely listed as inhibitors | AID 504467 | HEK293T ELG1-luciferase reporter, luminescence, 16 h; DNA damage induced by 5-fluorouridine | actives 2.3% (n = 330,000); also: nearly all actives have a fitted effect of over 55% in size
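Quantitative HTS, concentration-response format. 2,000 cells/well co-treated with 5-fluorouridine and compound, 16 hr in 5% CO2 at 37 °C; ONE-Glo luminescence read after 30 min.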
SMN2 splice up = increases expression of the SMN2 splice variant | HEK293 SMN2-luciferase splicing reporter, luminescence, 30-36 h | Potency, µM (titrated, usually from 46.1 µM), usual class: activators | actives 2.8% (n = 210,000) | AID 1458; also: nearly all actives have a fitted effect of over 55% in size
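HEK293 cells carry an SMN2 minigene-luciferase reporter in which exon 7 inclusion puts luciferase in frame. Cells were seeded at 2000 cells/well, attached for 10-12 hours, then exposed to compounds for 30-36 hours at 37C before ONE-Glo luminescence.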
FLuc modulator = inhibits or activates purified firefly luciferase, miR-21 counter-screen | AID 588342 | purified FLuc, Km substrates, luminescence inhibition | Potency, µM (titrated, usually from 57.5 µM), actives largely listed as inhibitors | actives 6.9% (n = 360,000); also: nearly all actives have a fitted effect of over 55% in size
Target sequence (P08659 whole entry, looked up): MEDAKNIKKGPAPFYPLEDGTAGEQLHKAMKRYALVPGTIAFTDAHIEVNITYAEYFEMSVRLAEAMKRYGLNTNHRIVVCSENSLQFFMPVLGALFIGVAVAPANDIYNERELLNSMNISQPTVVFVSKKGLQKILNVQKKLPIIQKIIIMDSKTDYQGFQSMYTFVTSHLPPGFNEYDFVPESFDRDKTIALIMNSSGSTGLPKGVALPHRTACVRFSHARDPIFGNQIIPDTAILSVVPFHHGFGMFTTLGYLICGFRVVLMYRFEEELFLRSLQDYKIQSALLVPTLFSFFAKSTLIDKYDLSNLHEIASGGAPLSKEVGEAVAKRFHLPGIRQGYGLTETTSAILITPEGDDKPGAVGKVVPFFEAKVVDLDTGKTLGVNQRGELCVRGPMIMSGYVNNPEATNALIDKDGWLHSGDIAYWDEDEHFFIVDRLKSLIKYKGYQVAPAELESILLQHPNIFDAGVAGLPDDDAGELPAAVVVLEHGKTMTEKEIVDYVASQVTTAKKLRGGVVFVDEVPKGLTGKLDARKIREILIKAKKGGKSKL
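Purified P. pyralis luciferase, 10 nM final, with Km-level 10 uM D-luciferin and 10 uM ATP in 50 mM Tris acetate pH 7.5, 10 mM Mg acetate, 0.01% Tween-20, 0.05% BSA; 6-point qHTS titration about 60 µM downward; luminescence read.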
NPC1 prom act = NPC1 promoter activation | Huh7 NPC1 promoter luciferase reporter, 24 h | Potency, µM (doses to about 9.22 µM), hits mostly activators | actives 2.4% (n = 320,000); also: nearly all actives have a fitted effect of over 60% in size
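Readout is luciferase luminescence, reflecting NPC1 promoter activation in stably transfected Huh7 cells after 24 h compound exposure at 37 °C in reduced-serum medium with 10% FBS.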
Each line names hits and unclear results; the compound was inactive in the other large screens; ! = not active in a repeat. Calls follow the shape of the dose curve; as a rule, active = well fitted curve in the direction sought with a large enough effect; inconclusive = small, poorly fitted or top-dose-only effect, or another doubt; inactive = no such curve, though single readings can be large; an effect the other way counts as inactive or inconclusive.

CC(=O)Nc1ccc2nc(NC(=O)c3ccc([N+](=O)[O-])s3)sc2c1	Rab9 prom act inconclusive, FLuc modulator 5.4µM (no result: SMN2 splice up)
Cc1ccc(-c2nnc(SCc3ccccc3F)o2)cc1	ELG1 genotox 8.2µM, Rab9 prom act 0.89µM, ELG1 repair inh inconclusive, SMN2 splice up 11µM, FLuc modulator inconclusive, NPC1 prom act 0.79µM
COc1cccc(C(=O)N/N=C/c2ccc(Oc3ccc([N+](=O)[O-])cn3)c(OC)c2)c1	none
Fc1ccc(Cc2cn3cc(-c4ccc(Cl)cc4)nc3s2)cc1	SMN2 splice up inconclusive, FLuc modulator 0.6µM (no result: ELG1 genotox, Rab9 prom act, ELG1 repair inh, NPC1 prom act)
CCOc1ccc(C(=O)OCC(=O)Nc2cccc(S(=O)(=O)N3CCCC3)c2)cc1	FLuc modulator inconclusive (no result: SMN2 splice up)
CCOc1ccccc1NC(=O)N1CC(CC)Oc2ccccc21 (stereo unspecified)	none (no result: ELG1 genotox, Rab9 prom act, ELG1 repair inh, SMN2 splice up, NPC1 prom act)
Cn1ncc(N2CCN(C(=O)c3ccc(Cl)cc3)CC2)c(Cl)c1=O	none
COc1cccc(/C=N/NC(=O)c2c(C)nc3ccc(Br)cn23)c1O	ELG1 repair inh 2.06µM, FLuc modulator inconclusive
N#CCC(=O)Nc1ccc(C(=O)Nc2ccc3c(c2)OCO3)cc1	FLuc modulator inconclusive (no result: SMN2 splice up)
Cc1cc(C)c2nc(-c3cccnc3)cc(C(=O)NC(C)c3cnn(C)c3C)c2c1 (stereo unspecified)	FLuc modulator inconclusive
N/C(CS(=O)(=O)c1ccccc1)=N\OC(=O)c1ccc(F)cc1	ELG1 genotox inconclusive, ELG1 repair inh inconclusive (no result: SMN2 splice up)
COc1ccc(/C=C/c2nc(-c3ccccc3O)n[nH]2)cc1	ELG1 genotox inconclusive, Rab9 prom act 3.5µM, ELG1 repair inh inconclusive, SMN2 splice up 4µM, FLuc modulator 3.8µM, NPC1 prom act 3.5µM
Cc1[nH]c2ccccc2c1C(=O)CSc1n[nH]c(N)n1	none
CC1(C)Cc2c(cnn2-c2ccc(F)cc2)C(NC(=O)CN2CCCCC2=O)C1 (stereo unspecified)	FLuc modulator 19µM (no result: SMN2 splice up)
Cn1c(O)c(N=NC(=O)c2cccc(S(=O)(=O)N3CCCCC3)c2)c2ccccc21	ELG1 repair inh 18µM
COc1cccc(-c2nc(CS(=O)(=O)CC(=O)NCCc3ccc(Cl)cc3)c(C)o2)c1	none (no result: ELG1 genotox, Rab9 prom act, ELG1 repair inh, NPC1 prom act)
CCC1CCCCN1S(=O)(=O)c1ccc(S(=O)(=O)N(Cc2ccccn2)CC2CCCO2)cc1 (stereo unspecified)	ELG1 repair inh 18.4µM
O=C(CSc1nc2ccccc2s1)N1CCCCC1	ELG1 genotox inconclusive, Rab9 prom act 3.5µM, ELG1 repair inh inconclusive, SMN2 splice up 20µM, FLuc modulator 24µM, NPC1 prom act 2.8µM
O=C(COC(=O)CCc1nc2ccccc2c(=O)[nH]1)Nc1ccc2c(c1)OCO2	none (no result: SMN2 splice up)
Cn1c(C(=O)N2CCCC(C(=O)NCc3ccc4c(c3)OCO4)C2)cc2sccc21 (stereo unspecified)	ELG1 repair inh inconclusive
CCN(Cc1ccccc1)C(=O)COC(=O)CNC(=O)c1ccc(C)s1	none
Nc1n[nH]c(-c2ccc(F)cc2)n1	none
CCN(CC)CCNC(=O)c1ccc2c(c1NCCO)C(=O)c1ccccc1C2=O	ELG1 repair inh 13µM, FLuc modulator inconclusive (no result: SMN2 splice up)
O=C(CCN1C(=O)c2cccc3cccc(c23)C1=O)N1CCOCC1	ELG1 genotox inconclusive, Rab9 prom act inconclusive, ELG1 repair inh inconclusive, SMN2 splice up inconclusive
Cc1cccn2c(=O)cc(CSc3nnc(NC(=O)c4ccc(F)cc4)s3)nc12	none (no result: ELG1 genotox, Rab9 prom act, ELG1 repair inh, SMN2 splice up, NPC1 prom act)
CSc1ccc(Cl)c(C(=O)N2CCN(c3ncccn3)CC2)c1	none (no result: SMN2 splice up)
COc1ccc(C(=O)O/N=C(\N)c2cccc(C)c2)cc1OC	ELG1 genotox inconclusive, Rab9 prom act inconclusive, ELG1 repair inh inconclusive, FLuc modulator 21µM, NPC1 prom act inconclusive (no result: SMN2 splice up)
Cc1ccccc1NS(=O)(=O)c1nnc(NC(=O)c2ccc(Cl)cc2)s1	FLuc modulator 2.4µM! (no result: SMN2 splice up)
CC(C)(C)OC(=O)NCCCC[C@H](NC(=O)c1nc[nH]c1C(=O)N1CCc2ccccc2C1)C(=O)OC(C)(C)C	ELG1 repair inh 8.2µM (no result: SMN2 splice up)
O=C1/C(=C/c2ccc(F)cc2)CCC1C1CCCC1 (stereo unspecified)	ELG1 genotox inconclusive, ELG1 repair inh inconclusive, FLuc modulator 0.67µM, NPC1 prom act inconclusive
COc1ccc(OC)c(Nc2ncnc3c2nc2n3CCCC2)c1	none (no result: ELG1 genotox, Rab9 prom act, ELG1 repair inh, SMN2 splice up, NPC1 prom act)
CC(C)NC(=O)N1CC[C@@]2(CCCN(C(=O)c3csnn3)C2)C1	none (no result: ELG1 genotox, Rab9 prom act, ELG1 repair inh, FLuc modulator, NPC1 prom act)
